In general, AC50 refers to the concentration at which the activity in the assay is half-maximal.

The record followed here is PubChem BioAssay (EPA / NIEHS).

A short description of assay [1]: ATG_E_Box_CIS: Attagene CIS-FACTORIAL HepG2 Assay for human Enhancer Box (E-box) (AID 2282936). The conditions noted are these: HepG2 E-box cis-reporter transcription, actives raise or lower the signal. The gist of the method: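 Endogenous transcription factor activity was sensed in human HepG2 liver cells through transfected cis-promoter reporter units. After 24 h of dosing, total RNA was reverse-transcribed and reporter cDNA resolved by capillary electrophoresis.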

The nature of assay [2]: ATG_M_61_CIS: Attagene CIS-FACTORIAL HepG2 Assay for M61 Transcription Factor (Internal Marker) (AID 2282937). The note with it: HepG2 Attagene CIS-FACTORIAL M61 internal marker reporter; actives raise or lower the signal. The gist of the method: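 Using transiently transfected HepG2 liver cells, reporter transcript levels were assessed 24 h post-dosing by RT-PCR and capillary electrophoresis. Changes in either direction were fitted relative to DMSO controls.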

Assay [3] is described as follows: ATG_EGR_CIS: Attagene CIS-FACTORIAL HepG2 Assay for human Early Growth Response 1 (EGR1) (AID 2282938). The conditions noted are these: HepG2 Attagene CIS-FACTORIAL EGR reporter mRNA; actives raise or lower the signal. Summed up: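 Fluorescent capillary-electrophoresis signal of reporter cDNA fragments serves as read-out. HepG2 cells bear transiently transfected cis-promoter reporter units and are exposed 24 h; gain- or loss-of-signal is fitted against DMSO.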

Assay [4] can be described thus: ATG_M_19_CIS: Attagene CIS-FACTORIAL HepG2 Assay for M19 Transcription Factor (Internal Marker) (AID 2282939). The conditions noted are these: HepG2 Attagene CIS-FACTORIAL M19 internal marker reporter; actives raise or lower the signal. Summed up:
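HepG2 cells transiently transfected with cis-regulated multiple reporter transcription units were dosed for 24 h; reporter mRNA was quantified by RT-PCR, 6-FAM primer-extension labelling, HpaI digestion and capillary electrophoresis, with bidirectional fitting against DMSO baseline.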

Assay [5] in a line: ATG_ERE_CIS: Attagene CIS-FACTORIAL HepG2 Assay for Estrogen Response Element (ERE) (AID 2282940). The conditions noted are these: HepG2 ERE cis-reporter, Attagene RNA transcript; actives raise or lower the signal. Summed up: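 HepG2 cells transiently transfected with cis-promoter-driven multiplexed reporter transcription units report endogenous TF activity. After 24 h compound exposure, reporter mRNA is quantified by RT-PCR with capillary electrophoresis fluorescence; bidirectional fitting versus DMSO baseline.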

The nature of assay [6]: ATG_Ets_CIS: Attagene CIS-FACTORIAL HepG2 Assay for human Erythroblast Transformation Specific (ETS) (AID 2282941). The conditions noted are these: HepG2 ETS cis-reporter transcription; AC50: actives raise or lower the signal unless noted; outcome: actives raise or lower the signal unless noted. Summed up: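 Cis-regulated reporter mRNA induction in HepG2 (transient transfection), 24 h exposure, RT-PCR plus capillary electrophoresis detection; DMSO serves as negative control and baseline.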

Assay [7] concerns the target Hepatocyte nuclear factor 3-beta (Homo sapiens) (UniProt Q9Y261). In words: ATG_FoxA2_CIS: Attagene CIS-FACTORIAL HepG2 Assay for human Forkhead box A2 (FOXA2) (AID 2282942). The note with it: HepG2 cis-reporter transcription factor activity, 24 h; actives raise or lower the signal. The gist of the method:
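Fluorescence signal of reporter cDNA fragments, separated by capillary electrophoresis, reflects endogenous transcription factor activity in transfected HepG2 after 24 h. Both increases and decreases fitted against DMSO.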

Assay [8] in a line: ATG_FoxO_CIS: Attagene CIS-FACTORIAL HepG2 Assay for human Forkhead box O (FoxO) (AID 2282943). The note with it: HepG2 Attagene cis-reporter, FoxO element, mRNA; actives raise or lower the signal. The gist of the method: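 Values reflect reporter mRNA induction or loss in HepG2 cells 24 h post-dosing, fitted bidirectionally with DMSO as negative control and baseline. Detection used RT-PCR and fluorescence capillary electrophoresis.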

Assay [9] is described as follows: ATG_GATA_CIS: Attagene CIS-FACTORIAL HepG2 Assay for human GATA Binding Protein (AID 2282944). The note with it: HepG2 GATA cis-element reporter, Attagene multiplex mRNA; actives raise or lower the signal. Summed up:
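HepG2 cells transiently transfected with multiplexed cis-element reporter units reflecting endogenous transcription factor activity; reporter mRNA measured after 24 h dosing by RT-PCR, 6-FAM labeling, HpaI digestion and capillary electrophoresis. Bidirectional fitting versus DMSO baseline.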

Assay [10] can be described thus: ATG_GLI_CIS: Attagene CIS-FACTORIAL HepG2 Assay for human Zinc Finger Protein GLI1 (AID 2282945). The note with it: HepG2, Attagene cis-factorial reporter mRNA, GLI element; actives raise or lower the signal. Summed up:
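HepG2 cells transiently transfected with cis-promoter multiplexed reporter units report endogenous transcription factor activity. After 24 h chemical exposure, reporter mRNA was quantified by RT-PCR, 6-FAM labelling, HpaI digestion and capillary electrophoresis, with bidirectional fitting against DMSO.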

For assay [11], the target named is Bile acid receptor (Homo sapiens) (UniProt Q96RI1). In words: ATG_IR1_CIS: Attagene CIS-FACTORIAL HepG2 Assay for human Nuclear Receptor Subfamily 1 Group H Member 4 (NR1H4), IR1 submotif (AID 2282946). The conditions noted are these: IR1 reporter transcription, actives raise or lower the signal. Summed up: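 Readout: reporter transcript levels by RT-PCR with fluorescent capillary electrophoresis, from HepG2 cells transiently transfected with multiplexed cis-regulated reporters and dosed 24 h. Gain- or loss-of-signal fitted versus DMSO negative control.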

The nature of assay [12]: ATG_GRE_CIS: Attagene CIS-FACTORIAL HepG2 Assay for human Glucocorticoid Response Elements (GRE) (AID 2282947). The note with it: HepG2 GRE cis-reporter, Attagene multiplex mRNA; AC50: actives raise or lower the signal unless noted; outcome: actives raise or lower the signal unless noted. Summed up:
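Cells (HepG2) bearing transfected cis-promoter reporter transcription units were treated with chemical for 24 hours. Reporter mRNA was measured via RT-PCR with capillary electrophoresis, and activity was fitted in both directions relative to DMSO.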

Assay [13] can be described thus: ATG_ISRE_CIS: Attagene CIS-FACTORIAL HepG2 Assay for human Interferon Regulatory Factor 1 (IRF1) binding to an Interferon-Stimulated Response Element (ISRE) (AID 2282948). The note with it: HepG2 ISRE cis-reporter (Attagene), mRNA transcription readout; actives raise or lower the signal. The gist of the method:
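Multiplexed mRNA reporter readout in human liver HepG2 cells: cis-element-driven reporters transfected, compound added for 24 h, transcripts amplified, fluorescently labelled and sized by capillary electrophoresis; curve fitting bidirectional against DMSO.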

A short description of assay [14]: ATG_M_32_CIS: Attagene CIS-FACTORIAL HepG2 Assay for M32 Transcription Factor (Internal Marker) (AID 2282949).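 Also: background control marker of the multiplexed CIS panel rather than a real target.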 The note with it: HepG2 Attagene cis-factorial M32 reporter, mRNA; actives raise or lower the signal. Summed up: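 HepG2 transfectants (cis-regulated reporter transcription units) dosed 24 h. Reporter mRNA by RT-PCR plus CE, analysed as gain or loss relative to DMSO.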

Assay [15] in a line: ATG_M_06_CIS: Attagene CIS-FACTORIAL HepG2 Assay for M06 Transcription Factor (Internal Marker) (AID 2282950). The conditions noted are these: HepG2 Attagene CIS-FACTORIAL M06 internal marker reporter; actives raise or lower the signal. Summed up: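 HepG2 cells transiently transfected with cis-regulated multiple reporter transcription units were exposed to chemical for 24 h; reporter mRNA was quantified by RT-PCR, 6-FAM primer labelling, HpaI digestion and capillary electrophoresis, fitted bidirectionally against DMSO.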

Assay [16] addresses Hypoxia-inducible factor 1-alpha (Homo sapiens) (UniProt Q16665). The experiment in a line: ATG_HIF1a_CIS: Attagene CIS-FACTORIAL HepG2 Assay for human Hypoxia Inducible Factor 1 (HIF1A) (AID 2282951). The note with it: HepG2 Attagene cis-factorial HIF1a reporter transcription; actives raise or lower the signal. Summed up:
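Endogenous-TF cis reporter readout, human HepG2 cells, 24 h incubation; mRNA detected via RT-PCR and capillary electrophoresis fluorescence; DMSO-normalised bidirectional fitting.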

For assay [17], the target named is Hepatocyte nuclear factor 6 (Homo sapiens) (UniProt Q9UBC0). In words: ATG_HNF6_CIS: Attagene CIS-FACTORIAL HepG2 Assay for human Hepatocyte Nuclear Factor 6 (HNF6) (AID 2282952). The conditions noted are these: HepG2 Attagene cis-factorial HNF6 reporter transcription; actives raise or lower the signal. The gist of the method: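 Readout: fluorescent reporter-transcript fragments resolved by capillary electrophoresis after RT-PCR, reflecting endogenous factor activity in transfected HepG2. Exposure 24 h. Gain or loss of signal fitted bidirectionally against DMSO.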

The target of assay [18] is Heat shock factor protein 1 (Homo sapiens) (UniProt Q00613). In words: ATG_HSE_CIS: Attagene CIS-FACTORIAL HepG2 Assay for human Heat Shock Transcription Factor 1 (HSE) (AID 2282953). The conditions noted are these: HepG2 HSE cis-reporter, Attagene RNA transcription; actives raise or lower the signal. Summed up: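 HepG2 cells transiently transfected with multiple reporter transcription units under cis-regulatory promoter control, measuring endogenous transcription factor activity. After 24 h chemical exposure, reporter mRNA quantified by RT-PCR, fluorescent labelling, HpaI digestion and capillary electrophoresis; bidirectional fit versus DMSO.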

The nature of assay [19]: ATG_PBREM_CIS: Attagene CIS-FACTORIAL HepG2 Assay for human Phenobarbital-responsive Enhancer Module (PBREM) (AID 2282955). The note with it: HepG2 PBREM cis-reporter, Attagene multiplexed transcription; actives raise or lower the signal. Summed up:
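Readout: reporter mRNA, fluorescent RT-PCR fragments separated by capillary electrophoresis. System: HepG2 transiently transfected with cis-regulated reporter units. Exposure: 24 h. Analysis: bidirectional, DMSO baseline.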

The nature of assay [20]: ATG_MRE_CIS: Attagene CIS-FACTORIAL HepG2 Assay for human Metal Responsive Element (MRE) (AID 2282954). The conditions noted are these: HepG2 MRE cis-reporter transcription, Attagene multiplex; actives raise or lower the signal. Summed up:
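Cells were transfected with cis-promoter reporter transcription units, then dosed for 24 h. RNA was reverse-transcribed, amplified, fluorescently labelled and resolved by capillary electrophoresis, and activity was fitted in both directions relative to DMSO.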

Structures are written as SMILES. Several values for one entry are separate records, joined by “and”; a condition that tells them apart may be missing. Identical values can stand only once. Activity calls are given as the source filed them. The calls were made as follows: active = hit-call score of the fitted dose curve at least 0.9, where 1 is the maximum; inactive = score below 0.9.

Sequence of Hepatocyte nuclear factor 3-beta (Homo sapiens) (Q9Y261 whole entry, looked up, the tested form may be a part): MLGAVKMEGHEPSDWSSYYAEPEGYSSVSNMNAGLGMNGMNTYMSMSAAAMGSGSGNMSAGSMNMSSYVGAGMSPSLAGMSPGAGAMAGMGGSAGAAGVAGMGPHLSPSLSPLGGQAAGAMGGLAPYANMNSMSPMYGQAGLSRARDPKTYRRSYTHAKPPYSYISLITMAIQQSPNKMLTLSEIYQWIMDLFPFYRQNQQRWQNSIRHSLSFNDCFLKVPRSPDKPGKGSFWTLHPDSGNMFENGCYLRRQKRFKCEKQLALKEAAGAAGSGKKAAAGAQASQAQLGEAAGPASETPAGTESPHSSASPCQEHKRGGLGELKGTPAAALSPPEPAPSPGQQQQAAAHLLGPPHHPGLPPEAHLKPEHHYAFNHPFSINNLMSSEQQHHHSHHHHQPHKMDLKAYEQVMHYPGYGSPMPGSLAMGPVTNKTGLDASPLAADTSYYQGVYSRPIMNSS
Sequence of Hypoxia-inducible factor 1-alpha (Homo sapiens) (Q16665 whole entry, looked up): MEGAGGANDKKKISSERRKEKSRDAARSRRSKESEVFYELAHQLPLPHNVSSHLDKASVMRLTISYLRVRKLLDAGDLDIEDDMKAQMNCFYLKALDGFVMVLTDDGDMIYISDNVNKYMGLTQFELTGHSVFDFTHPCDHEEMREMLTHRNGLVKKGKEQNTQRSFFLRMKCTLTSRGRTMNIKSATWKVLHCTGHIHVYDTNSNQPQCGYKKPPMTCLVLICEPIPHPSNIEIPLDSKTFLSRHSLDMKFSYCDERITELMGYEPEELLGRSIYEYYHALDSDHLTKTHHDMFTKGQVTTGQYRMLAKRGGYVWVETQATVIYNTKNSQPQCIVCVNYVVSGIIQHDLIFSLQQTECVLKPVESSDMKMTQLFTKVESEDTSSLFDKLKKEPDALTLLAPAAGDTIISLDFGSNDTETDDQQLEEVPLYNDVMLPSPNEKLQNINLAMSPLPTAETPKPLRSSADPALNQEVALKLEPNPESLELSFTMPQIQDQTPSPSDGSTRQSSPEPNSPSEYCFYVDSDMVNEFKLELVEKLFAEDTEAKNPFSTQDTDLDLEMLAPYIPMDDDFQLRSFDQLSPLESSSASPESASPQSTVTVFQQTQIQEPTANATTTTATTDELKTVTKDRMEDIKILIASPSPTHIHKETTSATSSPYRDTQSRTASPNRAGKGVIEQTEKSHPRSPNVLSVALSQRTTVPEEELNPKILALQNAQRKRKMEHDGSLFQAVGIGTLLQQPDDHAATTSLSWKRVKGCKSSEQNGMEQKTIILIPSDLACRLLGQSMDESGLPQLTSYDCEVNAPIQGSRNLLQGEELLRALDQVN
Sequence of Hepatocyte nuclear factor 6 (Homo sapiens) (Q9UBC0 whole entry, looked up, the tested form may be a part): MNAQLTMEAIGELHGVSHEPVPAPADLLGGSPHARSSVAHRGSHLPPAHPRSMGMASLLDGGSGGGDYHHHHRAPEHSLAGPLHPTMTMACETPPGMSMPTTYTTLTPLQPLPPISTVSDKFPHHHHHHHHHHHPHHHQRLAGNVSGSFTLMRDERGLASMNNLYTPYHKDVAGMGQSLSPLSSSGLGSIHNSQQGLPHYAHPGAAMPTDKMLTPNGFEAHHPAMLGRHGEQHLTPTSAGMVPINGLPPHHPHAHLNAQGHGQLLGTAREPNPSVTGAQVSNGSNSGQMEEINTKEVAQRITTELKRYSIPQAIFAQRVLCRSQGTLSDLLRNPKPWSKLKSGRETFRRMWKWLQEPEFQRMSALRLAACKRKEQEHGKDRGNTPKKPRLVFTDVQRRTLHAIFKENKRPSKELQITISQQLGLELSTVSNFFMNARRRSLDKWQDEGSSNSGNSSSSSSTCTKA
Sequence of Heat shock factor protein 1 (Homo sapiens) (Q00613 whole entry, looked up): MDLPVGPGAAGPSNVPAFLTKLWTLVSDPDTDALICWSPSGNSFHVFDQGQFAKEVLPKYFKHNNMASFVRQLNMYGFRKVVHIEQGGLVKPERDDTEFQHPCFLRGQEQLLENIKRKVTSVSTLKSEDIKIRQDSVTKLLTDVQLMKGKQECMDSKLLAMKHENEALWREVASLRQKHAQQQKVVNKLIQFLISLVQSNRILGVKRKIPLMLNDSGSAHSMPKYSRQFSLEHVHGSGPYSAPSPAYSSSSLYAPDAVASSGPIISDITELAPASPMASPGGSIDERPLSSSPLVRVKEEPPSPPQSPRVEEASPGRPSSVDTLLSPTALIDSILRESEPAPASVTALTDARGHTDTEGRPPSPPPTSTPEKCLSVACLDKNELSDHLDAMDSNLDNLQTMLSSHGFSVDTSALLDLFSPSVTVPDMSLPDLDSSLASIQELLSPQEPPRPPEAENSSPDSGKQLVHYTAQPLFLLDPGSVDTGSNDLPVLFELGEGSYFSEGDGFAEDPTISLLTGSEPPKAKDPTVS
Sequence of Bile acid receptor (Homo sapiens) (Q96RI1 whole entry, looked up): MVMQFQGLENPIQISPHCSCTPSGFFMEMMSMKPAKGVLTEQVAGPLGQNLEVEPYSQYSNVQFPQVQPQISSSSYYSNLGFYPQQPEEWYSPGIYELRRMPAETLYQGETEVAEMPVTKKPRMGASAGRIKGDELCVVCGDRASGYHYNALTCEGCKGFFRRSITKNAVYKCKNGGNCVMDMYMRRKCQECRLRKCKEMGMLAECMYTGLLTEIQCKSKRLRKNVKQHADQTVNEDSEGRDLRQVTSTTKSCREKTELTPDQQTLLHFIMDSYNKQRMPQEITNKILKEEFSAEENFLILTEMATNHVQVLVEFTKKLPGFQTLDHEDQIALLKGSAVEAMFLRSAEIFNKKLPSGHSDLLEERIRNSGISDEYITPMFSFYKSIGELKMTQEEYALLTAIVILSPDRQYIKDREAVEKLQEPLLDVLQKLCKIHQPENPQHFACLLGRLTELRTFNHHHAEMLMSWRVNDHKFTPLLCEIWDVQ

As to `C=CCOCC(CO)(CO)CO`, the result in [1], in [2], in assay [3], in assay [4], in assay [5] and in [6] was inactive. In addition, the molecule was called inactive in assay [7], in [8], in assay [9], in assay [10], in [11] and in [12]. Also, the molecule was classed as inactive in assay [13], in assay [14], in [15], in assay [16], in assay [17] and in [18]. Moreover, the outcome in [19] was inactive.

Consider `C/C=C/C(=O)C1=C(C)CCCC1(C)C`, for which the outcome in assay [1], in assay [2], in [4], in [5], in [6] and in [7] was inactive. Also, the molecule was classed as inactive in [9], in assay [12], in [14], in assay [15], in [16] and in [19]. The AC50 in [3] was 55.4 µM (active); in assay [8], 138 µM (active); in assay [11], 43.9 µM (active); in [17], 65.5 µM (active); in assay [18], 63.7 µM (active); in [20], 36.5 µM (active).

For the molecule `O=c1cc(-c2ccccc2)oc2ccc3ccccc3c12`, the result in [1], in [2], in assay [3], in assay [4], in assay [6] and in assay [7] was inactive. Moreover, the outcome in assay [8], in assay [9], in assay [10], in assay [13], in assay [14] and in assay [15] was inactive. For the same molecule, the molecule was called inactive in assay [16], in assay [17], in assay [18], in assay [20] and in [19]. Also, in assay [5], the AC50 is 1.19 µM (active) and 521 nM (active).

On to `CC1=CC(=O)c2ccccc2C1=O`, for which the AC50 in assay [1] was 6.91 µM (active). Besides, the result in [2], in [3], in assay [4], in [5], in [6] and in assay [7] was inactive. Also, the molecule was called inactive in assay [8], in assay [9], in [11], in assay [12], in [13] and in assay [14]. The molecule was called inactive in assay [15], in assay [16], in assay [17], in assay [18], in assay [20] and in [19].
